Measured values published in PubChem BioAssay AID1745848 (National Center for Advancing Translational Sciences (NCATS), 2022).
Out of some 2,100 compounds screened, about 940 (45%) were called active. Not shown: some 48% with an inconclusive outcome. The set was probably picked from earlier hits. The list shows a part of the results. A number with no mark means an inactive call. The call rests on the fitted dose curve; in most records, active means well fitted inhibition curve with a large enough effect; inconclusive means small, poorly fitted or top-dose-only effect; inactive means no such curve, though single readings can be large or run the other way.

test: Confirmatory qHTS for Inhibitors of ATXN expression; conditions: ATXN2-luciferase reporter cells, luminescence, 24 h; series mostly up to 57.5 µM; activity change, negative = inhibition: at the top concentration; further: nearly all actives have a fitted effect of over 65% in size;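 on activity change, negative = inhibition: 0% = DMSO vehicle wells and -100% = medium-only wells without cells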
Excerpt: PI: Daniel Scoles Ph.D. University of Utah School of Medicine, Salt Lake City, Utah MLPCN Grant: NS073009 Spinocerebellar ataxia type 2 (SCA2) is a multisystem neurodegenerative disease caused by a dominantly acting mutation leading to expansion of a polyQ domain in the ataxin-2 protein (ATXN2). SCA2 patients develop progressive ataxia and later lose function in other neuronal systems. Prominent parkinsonian signs develop in some patients. Like many neurodegenerative disorders, no symptomatic or disease-modifying treatments are known. The primary objective of the proposed research is to identify compounds inhibiting ATXN2 expression and to test them for efficacy in SCA2 mouse models. We have developed a cell-based assay paired with an in vivo mouse model using identical luciferase expression constructs. This approach takes advantage of an ATXN2-luciferase transgene, with the luciferase gene flanked by the upstream and downstream portions of the ATXN2 gene. Here we describe a 5-7 dose quantitative high thoroughput screen (qHTS) for compounds lowering ATXN2 expression. We screened the NIH Molecular Libraries Small Molecule Repository (MLSMR) and NCGC's mechanistically annotated (MIPE) and drug repurposing (NPC) collections of compounds for lowering expression of an ATXN2-luciferase reporter in HEK-293 cells. The assay is a multiplexed cell viability assay to ensure target reduction in the absence of cytotoxicity. Secondary qHTS assays included a CMV-luciferase reporter expressed in HEK-293 cells as well as a biochemical assay using recombinant luciferase to detect inhibitors of the reporter enzyme. Compounds that inhibit ATXN2 expression but is not cytotoxic were selected for confirmatory and secondary screens.
PROTOCOL TABLE (as described by Inglese J, Shamu CE and Guy RK. 2007) SEQUENCE No. (e.g., 1, 2, 3, etc.); PARAMETER (e.g., Cells, Incubation, Reagent, etc.); VALUE; DESCRIPTION. 1; Cells; 4 uL; white, solid bottom, 1536-well Greiner assay plate. 2; Incubation; 2 hr; 37 degree C in 5% humidified CO2. 3; Compounds; 23 nL; Kalypsis pintool (Wako USA) equipped with a 1536-well pin head. 4; Incubation; 24 hr; 37 degree C in 5% humidified CO2. 5; Reagent; 1 uL; Gly-Phe-7-Amino-4-trifluoromethylcoumarin. 6; Incubation; 30 min; 37 degree C in 5% humidified CO2. 7; Detection; Fluorescence; ViewLux plate reader (PerkinElmer). 8; Reagent; 3 uL; SteadyGlo luciferase solution (Promega). 9; Incubation; 5 min; room temperature. 10; Detection; Luminescence; ViewLux plate reader (PerkinElmer). NOTES (numbers refer to Sequence numbers above) 1. […] expressing ATXN2-luciferase reporter were suspended in phenol-red free DMEM and dispensed in assay plates using a Multidrop Combi dispenser (Thermo Fisher Scientific). Wells containing medium only were plated on each plate, and values were used to normalize (100% inhibition) in the luciferase and CellTiter-Fluor assays. 2. Assay plates were incubated. Evaporation was prevented by covering assay plates with metal lids containing holes to allow gas diffusion. 3. Compounds were added in a dose response manner with the final concentrations of 57, 11.4, 2.28, 0.46, 0.091, 0.018, 0.0037 uM. Vehicle-only plates, with DMSO being pin-transferred to columns 5-48, were inserted uniformly at the beginning and the end of each library to monitor and record any shifts in assay performance. 5. 125 uM Gly-Phe-7-Amino-4-trifluoromethylcoumarin (MP Biomedicals) working concentration was used at a final concentration of 25 uM. 7. To assess cell viability; the assay plates were read using the ViewLux high-throughput CCD imager (PerkinElmer), wherein single end-point fluorescence measurement was acquired (excitation 405/10; emission 540/25 nm). 8. Detection reagent SteadyGlo Luciferase (Promega) was added to the assay plate. 10. Luminescence is then measured on the ViewLux imager equipped with a clear emission filter using a 2 sec exposure. […]
Potency means the concentration at half of the fitted maximal effect.

SMILES	Potency	activity change, negative = inhibition
O=C1NC2C(=CC(O)C(O)C2O)c2cc3c(cc21)OCO3 (centres undefined)	199 nM (active)	–
CC(=O)OC1(C)CC(C)C(=O)C(C(O)CC2CC(=O)NC(=O)C2)C1 (centres undefined)	10 nM (active)	–
O=C1NC(=O)N(CCc2ccc(F)cc2)C(=O)/C1=C/C=C/c1ccccc1	7940 nM (active)	–
CC12CCC(O)CC1CCC1C2CCC2(C)C(C3=CC(=O)OC3)CCC12O (centres undefined)	398 nM (active)	–
COc1ccc(O)c2c(=O)c3c(OC)cc4c(c3oc12)C1C=COC1O4 (centres undefined)	2000 nM (active)	–
O=c1[nH]c2ccccc2n1C1CCN(C(CCc2ccccc2)c2nnnn2C2CCCC2)CC1 (centres undefined)	22400 nM (active)	–
C[C@@H]1C[C@@H]([C@H](O)CC2CC(=O)NC(=O)C2)C(=O)[C@@H](C)C1	1260 nM (active)	–
C[C@@H]1O[C@@H](O[C@@H]2C=C3CC[C@@H]4C(CC[C@]5(C)[C@@H](c6ccc(=O)oc6)CC[C@]45O)[C@@]3(C)CC2)[C@H](O)[C@H](O)[C@H]1O (some centres undefined)	112 nM (active)	–
COC(=O)c1nc(-c2ccc3c(n2)C(=O)C(N)=C(OC)C3=O)c(N)c(-c2ccc(OC)c(OC)c2O)c1C	14100 nM (active)	–
CCC1CN2CCc3cc(OC)c(OC)cc3C2CC1CC1NCCc2c1[nH]c1ccc(O)cc21 (centres undefined)	39.8 nM (active)	–
CCC1(OC(=O)CN)C(=O)OCc2c1cc1n(c2=O)Cc2cc3ccccc3nc2-1 (centres undefined)	39.8 nM (active)	–
COc1ccc(CC2NCC(O)C2OC(C)=O)cc1 (centres undefined)	224 nM (active)	–
CN1CN(c2ccccc2)C2(CCN(CCCSc3ccccc3NC(=O)/C=C/c3ccccc3)CC2)C1=O	28200 nM (active)	–
COc1cccc2c1C(=O)c1c(O)c3c(c(O)c1C2=O)CC(O)(C(C)=NO)CC3OC1CC(N)C(O)C(C)O1 (centres undefined)	708 nM (active)	–
Cc1cc(N(CCCl)CCCl)ccc1C=NNC(=O)c1cccnc1	1580 nM (active)	–
O=c1[nH]c2ccccc2n1C1CCN(C(c2cc3ccccc3o2)c2nnnn2-c2ccc3c(c2)OCCO3)CC1 (centres undefined)	3160 nM (active)	–
COc1ccc(C[C@H]2NC[C@H](O)[C@H]2OC(C)=O)cc1	28.2 nM (active)	–
Oc1c(Cl)cccc1Cc1cc(Cl)cc(Cl)c1O	15800 nM (active)	–
COC1C(O)C(C)OC(OC2CCC3(C)C(CCC4C3C(O)CC3(C)C(C5=CC(=O)OC5)CCC43O)C2)C1O (centres undefined)	316 nM (active)	–
C[C@H]1CCC[C@H](O)CCCCCc2cc(O)cc(O)c2C(=O)O1	3160 nM (active)	–
CCCCCCC(=O)N/N=C/c1c(O)n(CCCC)c(=S)[nH]c1=O	15800 nM (active)	–
CC12CCC(O)CC1CCC1C2CCC2(C)C(C3=CC(=O)OC3)C(O)CC12O (centres undefined)	3160 nM (active)	–
CN1C2CCC1/C(=C/c1ccccn1)C(=O)/C2=C\c1ccccn1	398 nM (active)	–

SMILES	Potency	activity change, negative = inhibition
Cc1ccc(/C=C2\C(=O)NC(=S)N(c3ccccc3F)C2=O)s1	3160 nM (active)	–
CNC(=O)Nc1ccc(C(=O)N/N=C\C23CC[C@@H](O)CC2(O)CC[C@@H]2[C@@H]3CCC3(C)C(C4=CC(=O)OC4)CCC23O)cc1 (some centres undefined)	25100 nM (active)	–
C1=NCCc2c1[nH]c1ccccc21	3160 nM (active)	–
Cc1ccc(N2C(=O)NC(=O)/C(=C\c3cc(C)n(-c4sc5c(c4C#N)CCCC5)c3C)C2=O)cc1	10000 nM (active)	–
CC(C)c1oc(=O)cc2c1[C@@H](O)[C@H]1OC(=O)[C@@]3(C)CC[C@@H](O)[C@@]2(C)C13 (some centres undefined)	3160 nM (active)	–
Cc1cccc(C)c1-n1nnnc1C(c1cc2ccccc2o1)N1CCC(n2c(=O)[nH]c3ccccc32)CC1 (centres undefined)	3160 nM (active)	–
CC1OC(OC2C(O)CC(OC3C(O)CC(OC4CCC5(C)C(CCC6C5CCC5(C)C(C7=CC(=O)OC7)C(O)CC65O)C4)OC3C)OC2C)CC(O)C1O (centres undefined)	316 nM (active)	–
NC(Cc1ccc(Cl)cc1)c1csc(Nc2ccccn2)n1 (centres undefined)	22400 nM (active)	–
COc1cccc(C(c2nnnn2-c2ccc3c(c2)OCCO3)N2CCC(n3c(=O)[nH]c4ccccc43)CC2)c1OC (centres undefined)	3550 nM (active)	–
COC(=O)C(O)(c1ccc(NC(=S)NC(=O)c2ccc(Cl)cc2Cl)c(C)c1)C(F)(F)F (centres undefined)	–	-8.26% [at 11.5 µM]
N#Cc1ncc(N=Cc2ccc(N(CCCl)CCCl)cc2)s1	2000 nM (active)	–
Clc1ccc2[nH]c3c(c2c1)CCNC3	3160 nM (active)	–
CC(=O)O[C@H]1[C@H]2O[C@]23[C@@H]2CC[C@]4(O)C[C@@H](O)CC[C@]4(C)C2CC[C@]3(C)[C@H]1c1ccc(=O)oc1 (some centres undefined)	39.8 nM (active)	–
C[C@]12CC[C@H](O)C[C@H]1CC[C@@H]1[C@@H]2CC[C@]2(C)[C@@H](C3=CC(=O)OC3)CC[C@]12O	282 nM (active)	–
O=C(CSC1c2ccccc2-c2ccccc21)N/N=C/c1ccccc1O	3160 nM (active)	–
C[C@]12CCC3C(CCC4=CC(O)CC[C@@]43/C=N/O)C1(O)CCC2C1=CC(=O)OC1 (some centres undefined)	355 nM (active)	–
COc1cc2nc(CN3CC=C(c4ccccc4)CC3)[nH]c(=O)c2cc1OC	282 nM (active)	–
CCC(C)(O)C(=O)OC1C(=O)OC2CC3C(C)=CC(=O)C(O)C3(C)C3C4(O)OCC23C1C(C)C4O (centres undefined)	251 nM (active)	–
NC(=O)c1c(Br)n(C2OC(CO)C(O)C2O)c2ncnc(N)c12 (centres undefined)	1580 nM (active)	–
CCCCCCC(=O)N/N=C/c1c(O)n(CCc2ccccc2)c(=O)[nH]c1=O	12600 nM (active)	–
O=C(Nc1ccc(OC(=O)N2CCCCC2)cc1)N1CCOCC1	4470 nM (active)	–
O=[N+]([O-])c1oc2ccc3ccccc3c2c1CCO	14100 nM (active)	–
COc1cc(C(=O)NN=Cc2ccc(N(CCCl)CCCl)cc2)cc(OC)c1OC	8910 nM (active)	–

SMILES	Potency	activity change, negative = inhibition
COc1ccc(N=Cc2c(O)n(-c3ccc(C)cc3)c(=O)[nH]c2=O)cc1	–	-15.9%
CC(C)(C)n1nnnc1C(CCc1ccccc1)N1CCC(n2c(=O)[nH]c3ccccc32)CC1 (centres undefined)	28200 nM (active)	–
CSCCC(c1nnnn1-c1c(C)cccc1C)N1CCC2(CC1)C(=O)NCN2c1ccccc1 (centres undefined)	35500 nM (active)	–
COC1C(O)C(C)OC(OC2C(Oc3cccc4c(O)c5c(=O)oc6ccc(C)c7c(=O)oc(c34)c5c67)OC(C)C(O)C2O)C1O (centres undefined)	–	-5.87% [at 11.5 µM]
CC1CC(C)CC(C)C(O)C(C#N)=CC=CCC(C2CCCC2C(=O)O)OC(=O)CC(O)C(C)C1 (centres undefined)	501 nM (active)	–
CC(=O)OC1CC2(O)C3CCC4CC(O)CCC4(C)C3CCC2(C)C1C1=CC(=O)OC1 (centres undefined)	316 nM (active)	–
c1ccc2sc(N3CCNCC3)nc2c1	–	-24.4%
CC[C@@]1(O)C(=O)OCc2c1cc1n(c2=O)Cc2cc3c(NC(=O)CN)cccc3nc2-1	112 nM (active)	–
COc1cc2c(cc1OC)-c1c3c(cc4c1[C@@H](C2)N(C)CC4)OCO3	1120 nM (active)	–
C[C@H]1CCC[C@@H](O)CCC/C=C/c2cc(O)cc(O)c2C(=O)O1	1410 nM (active)	–
CCC(C)N1C(=O)/C(=C\c2cnc(N(C)C)nc2)C(=O)NC1=S (centres undefined)	–	-13.2%
CCCCC(=O)N/N=C/c1c(O)n(CCC2=CCCCC2)c(=O)[nH]c1=O	15800 nM (active)	–
CCCCc1ccc2[nH]cc(CCN)c2c1	3160 nM (active)	–
COc1ccc(CCNCc2ccc(F)cc2)cc1OC	–	-6.67% [at 11.5 µM]
C[C@]12CC[C@H](O)C[C@H]1CC[C@@H]1C2CC[C@]2(C)[C@@H](C3=CC(=O)OC3)[C@@H](O)C[C@]12O (some centres undefined)	355 nM (active)	–
O=C(NN=Cc1ccc(N(CCCl)CCCl)cc1)c1cc(=O)[nH]c(=O)[nH]1	3160 nM (active)	–
C[C@H]1[C@@H](OS(=O)(=O)O)C[C@@H]2C[C@H]([C@@H](O)c3cc(=O)[nH]c(=O)[nH]3)NC3=NC[C@H]1N32	7940 nM (active)	–
COc1ccc(CC2C(=O)NC(C)C(=O)N(C)C3C(=O)N(C)C(Cc4ccc(O)c(c4)Oc4ccc(cc4)C3O)C(=O)NC(C)C(=O)NC(C)C(=O)N2C)cc1 (centres undefined)	316 nM (active)	–
CCCCN=C[C@]12CCC(O)CC1(O)CCC1[C@@H]2CC[C@]2(C)[C@H](C3C=CC(=O)O3)CCC12O (some centres undefined)	631 nM (active)	–
CC12CCC3C(CCC4(O)CC(O)CCC34C=NO)C1(O)CCC2C1=COC(=O)C1 (centres undefined)	282 nM (active)	–
C[C@H]1C[C@@H](C)C(=O)[C@@H]([C@H](O)CC2CC(=O)NC(=O)C2)C1	178 nM (active)	–
Cc1ccc(N2C(=O)NC(=O)/C(=C/C=C/c3ccco3)C2=O)cc1	2820 nM (active)	–
CN1C(=O)NC(=O)/C(=C\C=C\c2ccccc2[N+](=O)[O-])C1=O	11200 nM (active)	–
